A number with no mark means an inactive call. The rule behind the calls is not given here.
The compounds below were run on Aerobactin synthetase IucA (Klebsiella pneumoniae, hypervirulent) (assay: biochemical IucA inhibition screen of LOPAC library by absorbance (AID 1346212;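 note: 100% = no compound wells and 0% = no enzyme wells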)). Details: IucA enzyme assay, absorbance (OD) readout; active compounds read low;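 tested at 8 µM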.

How did the remaining activity turn out when `O=C(O)[C@@H]1C[C@H](C(=O)O)N1` was run?
The remaining activity was 109%.

With `Nc1nc(Cl)nc2c1ncn2[C@@H]1O[C@H](CO)[C@@H](O)[C@H]1O` as the compound, how does the remaining activity read?
The remaining activity was 115%.

With `COc1ccc2c(c1)c(CC(=O)O)c(C)n2Cc1ccc(Cl)cc1` as the compound, how does the remaining activity read?
Its remaining activity is 99.3%.

With `Nc1ncnc2c1ncn2C1CCCO1` (stereo not given) as the compound, how does the remaining activity read?
The remaining activity was 75.8%.

`COc1cc2nc(N3CCN(C(=O)OCc4ccccc4)[C@H](C(=O)NC(C)(C)C)C3)nc(N)c2cc1OC` was tested. Which remaining activity did it give?
The remaining activity was 91.6%.

For `C[C@H](O)C(=O)C1=Nc2c(nc(N)[nH]c2=O)NC1`, which remaining activity is on record?
The remaining activity was 109%.

How did the remaining activity turn out when `NCCCCNCCCN` was run?
The remaining activity was 107%.

Which remaining activity does the source give for `O=c1[nH]c(=O)n([C@H]2C[C@H](O)[C@@H](CO)O2)cc1/C=C/Br` here?
The remaining activity was 123%.

With `CN1Cc2sccc2C(c2ccc(O)c(O)c2)C1` (stereo not given) as the compound, how does the remaining activity read?
Its remaining activity is 120%.

How did the remaining activity turn out when `Cc1cc(O)c2c(c1)C(=O)c1cc(O)cc(O)c1C2=O` was run?
The remaining activity was 76.7%.

How did the remaining activity turn out when `CCn1c(=O)[nH]c2cc(Cl)c(Cl)cc21` was run?
The remaining activity was 98.7%.

For `NC(=O)C(=O)O`, which remaining activity is on record?
Its remaining activity is 121%.

`CC[C@H](CO)Nc1nc(NCc2ccccc2)c2ncn(C(C)C)c2n1` was tested. Which remaining activity did it give?
The remaining activity was 123%.

With `N#C/C(=C\c1ccc(O)c(O)c1)C(=O)NCc1ccccc1` as the compound, how does the remaining activity read?
Its remaining activity is 101%.

Which remaining activity does the source give for `CN(C)c1ccc(/C=C2\C(=O)Nc3ccccc32)cc1` here?
Its remaining activity is 95.7%.

With `NC(N)=N[C@@H](CCC(=O)O)C(=O)O` as the compound, how does the remaining activity read?
Its remaining activity is 115%.

With `CC(C)NCC(O)COc1ccc(CCOCC2CC2)cc1` (stereo not given) as the compound, how does the remaining activity read?
Its remaining activity is 123%.

How did the remaining activity turn out when `COc1ccc2c(c1)CC[C@@H]1[C@@H]2CC[C@]2(C)[C@@H](NCCCCCCN3C(=O)CCC3=O)CC[C@@H]12` was run?
The remaining activity was 119%.

How did the remaining activity turn out when `O=c1[nH]c(=O)n([C@H]2C[C@H](O)[C@@H](CO)O2)cc1Br` was run?
Its remaining activity is 96.4%.

Which remaining activity does the source give for `COc1cc2ncnc(Nc3cccc(Cl)c3)c2cc1OC` here?
The remaining activity was 106%.

How did the remaining activity turn out when `Nc1nc(SCc2ccc([N+](=O)[O-])cc2)c2ncn([C@@H]3O[C@H](CO)[C@H](O)C3O)c2n1` (stereo not given in full) was run?
Its remaining activity is 107%.

With `CC(C)c1ccc2c(c1)c(SC(C)(C)C)c(CC(C)(C)C(=O)O)n2Cc1ccc(Cl)cc1` as the compound, how does the remaining activity read?
The remaining activity was 113%.

Which remaining activity does the source give for `CNc1ncnc2c1ncn2[C@H]1C[C@H](OP(=O)(O)O)[C@@H](COP(=O)(O)O)O1` here?
Its remaining activity is 124%.

Which remaining activity does the source give for `N[C@@H](Cc1c[nH]c2ccc(O)cc12)C(=O)O` here?
The remaining activity was 99.1%.

With `COc1ccccc1N1CCN(CCN(C(=O)C2CCCCC2)c2ccccn2)CC1` as the compound, how does the remaining activity read?
Its remaining activity is 119%.

How did the remaining activity turn out when `O=C(O)CNC(=O)C(CS)Cc1ccccc1` (stereo not given) was run?
The remaining activity was 119%.

`O=C1NC(=O)c2cc(Nc3ccccc3)c(Nc3ccccc3)cc21` was tested. Which remaining activity did it give?
Its remaining activity is 113%.

With `Cn1cc(C(F)(F)F)nc1-c1ccc(OCC(O)CNCCOc2ccc(O)c(C(N)=O)c2)cc1` (stereo not given) as the compound, how does the remaining activity read?
Its remaining activity is 96.8%.

For `O=c1[nH]c2cc(C(F)(F)F)ccc2n1-c1cc(C(F)(F)F)ccc1O`, which remaining activity is on record?
Its remaining activity is 112%.

How did the remaining activity turn out when `CC(C)(C=O)Cc1cc(C(C)(C)C)c(O)c(C(C)(C)C)c1` was run?
The remaining activity was 115%.

How did the remaining activity turn out when `CCN(CC)CC#CCOC(=O)C(O)(c1ccccc1)C1CCCCC1` (stereo not given) was run?
Its remaining activity is 118%.

How did the remaining activity turn out when `CC(N)=O` was run?
The remaining activity was 124%.

With `Nc1ccc(-c2nc3ccc(-c4nc5ccc(N)cc5[nH]4)cc3[nH]2)cc1` as the compound, how does the remaining activity read?
The remaining activity was 114%.

`Cc1nc(N=Nc2cc([N+](=O)[O-])ccc2Cl)c(COP(=O)(O)O)c(C=O)c1O` was tested. Which remaining activity did it give?
The remaining activity was 117%.

`C[C@H](Cc1ccccc1)Nc1ncnc2c1ncn2[C@@H]1O[C@H](CO)[C@H](O)C1O` (stereo not given in full) was tested. Which remaining activity did it give?
Its remaining activity is 118%.

For `NC(N)=NC(=O)c1nc(Cl)c(N2CCCCCC2)nc1N`, which remaining activity is on record?
The remaining activity was 120%.

Which remaining activity does the source give for `COc1ccccc1N1CCN(CCCNc2c(C)c(=O)n(C)c(=O)n2C)CC1` here?
The remaining activity was 96.4%.

`Cn1ccc2cc3c(cc21)CCN3C(=O)Nc1cccnc1` was tested. Which remaining activity did it give?
Its remaining activity is 102%.

With `COc1cc2ncc(-c3ccccc3)nc2cc1OC` as the compound, how does the remaining activity read?
The remaining activity was 120%.

With `Cn1cc(C(=O)OCC2CCN(CCNS(C)(=O)=O)CC2)c2ccccc21` as the compound, how does the remaining activity read?
The remaining activity was 104%.
